# Data as given in ChEMBL document CHEMBL3988442, “University of Dundee, Small-Polar-MMV Screening Library” (2021).
# About 900 (1.7%) of roughly 53,000 compounds showed an effect of 50% or more. This is one part of a sample in which strong results are shown more often than they occur.
# Tested on: Mycobacterium tuberculosis
# Test: Cornell - Phenotypic assay to identify agents that inhibit growth of Mycobacterium tuberculosis
# Type: functional
# Design: scale not given: direction of the effect not stated beside the values
# Conditions: 10 mM as filed; unlikely as a test dose
row,Compound,Percent Effect [%]
1,COc1cc(CNc2ccc(Cl)cc2)ccc1OCC(=O)O,-3.069
2,O=C(NCCCn1ccnc1)N1CCN(c2cccs2)CC1,78.28
3,CC1(C(N)=O)CN(S(=O)(=O)c2cccc(F)c2)CCO1 (stereo not drawn),-8.727
4,O=C(CCCOCc1ccccc1)N1CCCC(c2ncc[nH]2)C1 (stereo not drawn),18.83
5,Cc1nc(C)n(CC2CN(CC(=O)NC3CCCC3)CCO2)n1 (stereo not drawn),-1.047
6,CS(=O)(=O)N1CCCC12CCCN(S(=O)(=O)c1ccc(F)cc1)C2 (stereo not drawn),-19.89
7,CC(C)CCN1CCN(CC(=O)Nc2ccc3nsnc3c2)CC1,-1.569
8,Cc1noc(C(C)C)c1C(=O)NS(=O)(=O)c1ccc(Cl)cc1,78.7
9,Cc1noc(C)c1CNCc1nn(-c2ccccc2)c2c1CCC2,-25.17
10,Cn1ccc(NC(=O)CN2CCC(Oc3cnccn3)CC2)n1,-4.083
11,CN(CC1COc2ccccc2O1)C(=O)C1=NN(C)C(=O)CC1 (stereo not drawn),21.15
12,O=C1CCC(=O)N1c1nn(Cc2ccccc2)cc1Cl,-38.92
13,O=C(c1cc(COc2ccc3c(c2)OCO3)[nH]n1)N1CCCC1,105.4
14,CC(C)CN1Cc2nc(N)ncc2C1=O,0.3963
15,CCN(C(=O)Cc1ccc(NC(=O)NC2CC2)cc1)c1ccccc1,-6.305
16,O=C(O)C(F)(F)F.O=C(O)C(F)(F)F.O=C(c1ccc(F)cc1)N1CCN2C[C@H](OCc3cccnc3)C[C@H]2C1,19.5
17,COc1ncc(-c2c(C#N)c(N)nc3c2CCc2[nH]ccc2-3)cn1,19.25
18,CS(=O)(=O)NCCCNC(=O)c1cccc(-n2cccc2)c1,-24.26
19,O=C(c1cnc(-c2cccnc2)nc1)N1CCSCC1,-5.308
20,CC1(C)OC(=O)N(CCOc2ccc(F)cc2)C1=O,15.77
21,CCOc1ccc(NC(=O)N2CCOC(C(N)=O)C2)cc1C (stereo not drawn),-10.8
22,CCCc1nc(NCCc2ccccc2)c2c(n1)c(C)nn2CC,98.38
23,CN1CC(=O)N(c2ccsc2)CC12CCN(S(=O)(=O)c1ccccc1)C2.O=C(O)C(F)(F)F (stereo not drawn),4.283
24,Oc1ccc(N(CCc2ccccc2)CCn2cncn2)cc1,107
25,CCS(=O)(=O)CC(=O)Nc1cc(-c2cccc(F)c2F)n[nH]1,15.94
26,CNc1nc2c(s1)C(c1ccccc1F)CC(=O)N2 (stereo not drawn),-4.667

row,Compound,Percent Effect [%]
1,CS(=O)(=O)N1CCC(OCCCc2ccccc2)C1 (stereo not drawn),18.05
2,Cc1c(C(=O)NC(C)C(C)C)nnn1-c1cccc2c1CCN(C)C2 (stereo not drawn),4.546
3,CN(CC(=O)NCc1ccccn1)C1CCCN(c2cccnn2)C1 (stereo not drawn),-22.52
4,Cc1cc(NC(=O)N2CCN(c3cccs3)CC2)ccc1C(N)=O,3.823
5,Cc1nc(NC(=O)c2c(-n3cnnn3)sc3c2CCCC3)sc1C,19.43
6,CC(C)c1nnc2sc(CC3CN(Cc4ccccc4)CCO3)nn12 (stereo not drawn),-19.21
7,CN(C)c1ncc(-c2ccncc2)c(CCNC(=O)C2CC2)n1,23.54
8,O=C(COC[C@]12COC[C@H]1CN(C1CCC1)C2)N1CCCC1.O=C(O)C(F)(F)F,-23.94
9,Cc1cc(C[C@@H]2CCC[C@H]2NCc2ccccc2C(F)(F)F)on1.O=C(O)CC(O)(CC(=O)O)C(=O)O,12.28
10,O=C(NCCC1COc2ccccc2O1)c1ccc(-c2cc[nH]n2)nc1 (stereo not drawn),70.18
11,N#CCCn1nc(C(F)(F)F)c2c1CCCC2,-22.61
12,CC(C)CNC(=O)CNC(=O)c1nc(Cc2c(Cl)cccc2Cl)no1,50.66
13,Cc1cc(-c2cnc(NCc3ccccn3)nc2C(C)C)on1,76.78
14,O=C1CN([C@@H]2CC[C@@H](NS(=O)(=O)c3ccccc3)[C@H]2O)CCN1,55.41
15,CCCc1cncnc1N1CCC2(CCC(=O)N(CCOC)C2)CC1,-26.49
16,c1ccc(N(CCn2cncn2)CC2CC2)cc1,-28.11
17,Cc1cc(C)n(-c2cncc(NCCNC(=O)C(C)C)n2)n1,10.14
18,COCCn1cc(NC(=O)NC(C)Cc2c(F)cccc2F)cn1 (stereo not drawn),-32.72
19,COCCN1C(=O)CO[C@H]2CN(Cc3cccc(OC)c3F)C[C@@H]21,-23.69
20,COc1ccccc1OC1CN(C(=O)c2ccc(C(C)=O)s2)C1,-4.28
21,CC(C)N1CCOC(c2ccnc(N(C)C)n2)C1 (stereo not drawn),50.07
22,CCOc1cc(C)c(-c2cc(N)[nH]n2)cc1OCC,10.44
23,CCc1cc(=O)[nH]c(-n2nc(C3CC3)cc2NC(=O)C2CC2)n1,108.9
24,COc1ccc(NC(=O)N2CCC(c3nnc[nH]3)CC2)cc1C,16.56
25,CCS(=O)(=O)NCC(=O)NC(c1cc(C)sc1C)C(C)C (stereo not drawn),24.3
26,NC(=O)C1CCN(C(=O)CCSCc2ccc(Cl)c(Cl)c2)CC1,42.57

row,Compound,Percent Effect [%]
1,COc1cccc(CC(C)NC(=O)NC(C)C)c1 (stereo not drawn),44.88
2,CCc1nc(CN(C)Cc2nnc(-c3cccs3)o2)cs1,57.32
3,Cn1cc(NS(=O)(=O)c2ccc(OC(F)(F)F)cc2)ccc1=O,-35.35
4,CC1CCN(c2ncc(-c3ccccc3F)c(-c3nccn3C)n2)CC1,-10.24
5,Cn1cncc1CN1CCCC1c1cncc(Oc2ccc(Cl)cc2)n1 (stereo not drawn),-20.26
6,CCc1ccc(NC(=O)N2C[C@H]3C[C@H](C(=O)N4CCCC4)[C@@H](C2)O3)cc1,-25.04
7,Cc1cc(NC(=O)c2ccccc2Br)n(C)n1,11.86
8,Nc1nccc(C2CN(Cc3ccc(-c4ccccc4C(=O)O)o3)C2)n1,40.18
9,Cn1ncc2c1NC(=O)CC2c1c(F)cccc1Cl (stereo not drawn),13.6
10,Cc1cc(C(F)(F)F)nc(N2CCN3CCCC3C2)n1 (stereo not drawn),-50.74
11,CCNC(c1ccc(C)cc1)c1cccnc1 (stereo not drawn),-8.954
12,CC(NC(=O)NCCCn1cccn1)c1ccccn1 (stereo not drawn),-6.373
13,CCn1cc(C(=O)NCc2csc(C3CC3)n2)c(C)n1,26.12
14,NC(=O)CN1CCCCC1c1nc(N)ncc1-c1cccc(F)c1 (stereo not drawn),-18.13
15,COCCN1C(=O)CC(N2CCN(c3ccc(F)cc3)CC2)C1=O (stereo not drawn),4.981
16,O=C(Nc1nc2c(s1)CN(S(=O)(=O)C1CC1)CC2)c1c(F)cccc1F,0.32
17,COC(=O)C(CCSC)NC(=O)Cc1c(C)nn(-c2ccccc2)c1C (stereo not drawn),87.19
18,O=C(O)C(F)(F)F.O=C([C@H]1C[C@@H]2CCN(c3cccc(F)c3)C[C@H]2O1)N1CCCC1,12.3
19,CCCN1C[C@H]2CC[C@@H]1CN(Cc1cccc(-n3cccn3)c1)C2,9.471
20,COc1c(C)cnc(CN2CCCC2c2noc(C)n2)c1C (stereo not drawn),-16.92
21,CN1CCCC(c2nccnc2-c2cccc(C(F)(F)F)c2)C1 (stereo not drawn),32.41
22,Cc1nc(C)n(CC2CCCN2Cc2cccc3c2OCCO3)n1 (stereo not drawn),-6.241
23,c1cncc(CN2CCCCC2c2ccc(Nc3cnccn3)nc2)c1 (stereo not drawn),29.23
24,CC(SCC(=O)N(C)CC(=O)NC1CC1)c1cc(F)ccc1F (stereo not drawn),-24.27
25,c1cnc(CC2COCCN(C3CCCCC3)C2)cn1 (stereo not drawn),63.08
26,CC(=O)N1CCC(c2ncc(C(=O)Nc3ccccc3)c(C)n2)CC1,16.5

row,Compound,Percent Effect [%]
1,COc1ccc(S(=O)(=O)N2CCCC3(CCCN3S(C)(=O)=O)C2)cc1 (stereo not drawn),103.2
2,CN(CCS(=O)(=O)c1cc(Cl)ccc1Cl)CC(=O)Nc1ccc(F)cc1,110.1
3,CCCC(NC(=O)c1cscc1C)c1nnn[nH]1 (stereo not drawn),-31.84
4,CC1c2ccc(F)cc2CCN1C(=O)c1nc(=O)[nH][nH]1 (stereo not drawn),10.03
5,CC(=O)c1ccc(C(=O)NCc2cccnc2N2CCCC(O)C2)s1 (stereo not drawn),26.17
6,Cc1cc(C)cc(CN2CCN(C(=O)CCc3n[nH]c(C)n3)CC2=O)c1,-36
7,Fc1ccc(NCc2ncc[nH]2)cc1Br,55.27
8,CC(=O)c1ccc(-n2c(C)cn(CCC(=O)NC(N)=O)c2=O)cc1,30.44
9,COC(=O)CNC(=O)C(C)Oc1ccccc1C(F)(F)F (stereo not drawn),-2.134
10,CN(C)c1nccc(N2CCO[C@H]3CN(Cc4ccsc4)C[C@H]32)n1.O=C(O)C(F)(F)F,57.1
11,CNc1oc(-c2ccc(S(=O)(=O)N(C)C)o2)nc1C#N,17.81
12,COc1ccc2c3c1CN(C(C)=O)CC3=CC(C)(C)CO2,9.21
13,CC(C)CCCNC(=O)Nc1ccc(F)c(C(N)=O)c1,-8.199
14,COc1cc(C(=O)NS(=O)(=O)c2cc(Cl)sc2Cl)ccc1OC(F)F,83.5
15,N#Cc1cccc(S(=O)(=O)N2CCCCC2C(N)=O)c1 (stereo not drawn),15.32
16,O=C(c1ccoc1)N1CC[C@@H]2O[C@@H](COCc3ccncc3)CC[C@@H]21,17.45
17,CCN1CCCN(S(=O)(=O)c2cnc3onc(C)c3c2)CC1,44.95
18,COCC1CN(C(=O)Nc2cc(Cl)cc(Cl)c2)CCO1 (stereo not drawn),13.66
19,O=C(CNc1cc2c(cc1Cl)OCCCO2)NCc1ccc(F)cc1,-2.409
20,Fc1ccc(N2CCC3(CC2)CC(OCc2cccnc2)CO3)cc1.O=C(O)C(F)(F)F (stereo not drawn),62.76
21,O=C(CNc1ccc(OCC2CCOCC2)cc1)NCc1ccco1,31.46
22,CC(C)Nc1cc(-c2c[nH]nc2C2CCN(C(=O)C3CC3)C2)ccn1 (stereo not drawn),31.29
23,O=C(NCC(O)c1ccsc1)Nc1cccs1 (stereo not drawn),98.83
24,Cc1ncsc1C(=O)N1CCC(c2ncncc2-c2ccnc(N)c2)C1 (stereo not drawn),-0.8467
25,CC(=O)N1CCCC(c2nccnc2Nc2nc(C)cc(C)n2)C1 (stereo not drawn),-9.848
